Experimental data taken from PubChem BioAssay (EPA / NIEHS).
Activity calls are given as the source filed them. The calls were made as follows: active = hit-call score of the fitted dose curve at least 0.9, where 1 is the maximum; inactive = score below 0.9.

What was measured:
[1] = ATG_CRE_CIS: Attagene CIS-FACTORIAL HepG2 Assay for human cAMP Responsive Element (CRE) binding protein 3 (AID 2282926); settings: HepG2 CRE cis-reporter, Attagene multiplexed mRNA; actives raise or lower the signal
In short: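 Induced reporter mRNA from a CRE cis element, measured in HepG2 among many multiplexed units at 24 h. Detection used RT-PCR plus capillary electrophoresis of fluorescent fragments; DMSO served as negative control.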

[2] = molecular target: CCAAT/enhancer-binding protein beta (Homo sapiens) (UniProt P17676); experiment: ATG_C_EBP_CIS: Attagene CIS-FACTORIAL HepG2 Assay for human CCAAT/Enhancer Binding Protein (C/EBP) beta (AID 2282927); settings: HepG2 Attagene cis-factorial transcription factor reporter; actives raise or lower the signal
Sequence of CCAAT/enhancer-binding protein beta (Homo sapiens) (P17676 whole entry, looked up): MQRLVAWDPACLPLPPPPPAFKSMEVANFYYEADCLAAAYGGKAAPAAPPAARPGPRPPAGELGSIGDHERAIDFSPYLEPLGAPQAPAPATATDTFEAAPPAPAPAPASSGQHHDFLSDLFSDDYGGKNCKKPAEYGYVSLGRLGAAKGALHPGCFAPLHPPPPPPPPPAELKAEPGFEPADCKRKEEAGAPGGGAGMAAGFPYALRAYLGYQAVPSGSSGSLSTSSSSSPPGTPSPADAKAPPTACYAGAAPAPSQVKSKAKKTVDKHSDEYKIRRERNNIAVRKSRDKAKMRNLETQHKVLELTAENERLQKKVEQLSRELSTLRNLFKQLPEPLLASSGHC
In short: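 Transiently transfected HepG2 (MRTU library, endogenous TF-driven promoters); 24 h dosing; total RNA → oligo(dT) RT → PCR → 6-FAM primer extension → HpaI digest → CE; fit bidirectionally vs DMSO.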

[3] = ATG_CMV_CIS: Attagene CIS-FACTORIAL HepG2 Assay for human CMV (Internal Marker) (AID 2282928); settings: HepG2 CMV promoter reporter, transcription factor profiling; actives raise or lower the signal;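 also: endpoint acts as a background internal control marker rather than a target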
In short: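 Reporter transcripts from transfected HepG2 cells are isolated after 24 h of chemical dosing, reverse-transcribed and amplified. Fragments labeled with 6-FAM are cut with HpaI and quantified by capillary electrophoresis; DMSO defines baseline.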

[4] = ATG_DR4_LXR_CIS: Attagene CIS-FACTORIAL HepG2 Assay for human Liver X Receptor (LXR), DR4 submotif (AID 2282929); settings: HepG2 Attagene DR4 cis-reporter, mRNA transcription; actives raise or lower the signal
In short: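 Measures endogenous transcription factor activity via a DR4-driven reporter transcript in human HepG2 cells. Compounds incubated 24 h; mRNA quantified by RT-PCR and capillary electrophoresis, analysed as gain or loss of signal versus DMSO.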

[5] = molecular target: Aryl hydrocarbon receptor (Homo sapiens) (UniProt P35869); experiment: ATG_Ahr_CIS: Attagene CIS-FACTORIAL HepG2 Assay for human Aryl Hydrocarbon Receptor (Ahr) (AID 2282930); settings: HepG2 AhR cis-factorial reporter transcription; actives raise or lower the signal
Sequence of Aryl hydrocarbon receptor (Homo sapiens) (P35869 whole entry, looked up): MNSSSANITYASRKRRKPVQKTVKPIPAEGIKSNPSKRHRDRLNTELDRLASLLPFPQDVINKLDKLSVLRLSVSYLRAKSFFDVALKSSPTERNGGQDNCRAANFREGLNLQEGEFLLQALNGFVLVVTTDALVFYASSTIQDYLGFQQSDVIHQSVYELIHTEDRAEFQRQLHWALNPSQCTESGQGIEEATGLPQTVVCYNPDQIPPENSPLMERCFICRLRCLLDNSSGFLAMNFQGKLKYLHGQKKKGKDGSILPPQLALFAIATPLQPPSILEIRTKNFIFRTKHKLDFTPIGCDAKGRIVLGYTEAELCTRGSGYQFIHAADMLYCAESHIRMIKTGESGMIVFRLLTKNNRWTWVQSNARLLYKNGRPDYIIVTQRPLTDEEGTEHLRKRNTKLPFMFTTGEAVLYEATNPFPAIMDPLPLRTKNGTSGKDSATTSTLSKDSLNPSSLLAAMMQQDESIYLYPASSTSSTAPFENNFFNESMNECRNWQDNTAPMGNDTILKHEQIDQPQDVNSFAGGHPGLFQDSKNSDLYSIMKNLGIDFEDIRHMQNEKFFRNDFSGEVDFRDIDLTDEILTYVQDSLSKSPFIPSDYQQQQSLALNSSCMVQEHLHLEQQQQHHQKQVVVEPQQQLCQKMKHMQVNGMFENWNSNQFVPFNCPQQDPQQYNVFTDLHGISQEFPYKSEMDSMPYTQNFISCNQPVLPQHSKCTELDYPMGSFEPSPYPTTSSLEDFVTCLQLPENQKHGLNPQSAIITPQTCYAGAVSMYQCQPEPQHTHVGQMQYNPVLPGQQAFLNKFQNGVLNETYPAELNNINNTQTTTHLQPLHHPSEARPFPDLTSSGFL
In short: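 Read-out: reporter mRNA quantified by RT-PCR with fluorescent primer extension and capillary electrophoresis. Human HepG2 liver cells carried transfected cis-promoter reporter units and were exposed to chemical for 24 h; gain or loss fitted relative to DMSO.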

[6] = ATG_AP_1_CIS: Attagene CIS-FACTORIAL HepG2 Assay for human Activator Protein 1 (AP-1) (AID 2282931); settings: HepG2 Attagene cis-factorial AP-1 reporter mRNA; actives raise or lower the signal
In short: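 Bidirectional concentration-response fitting against DMSO controls. Underlying signal: reporter mRNA from cis-promoter constructs in transiently transfected HepG2, measured after 24 h by RT-PCR and capillary electrophoresis.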

[7] = ATG_BRE_CIS: Attagene CIS-FACTORIAL HepG2 Assay for human Bone Morphogenetic Protein (BMP) Response Element (BRE) (AID 2282933); settings: HepG2 BMP response element reporter, Attagene transcription factor profiling; actives raise or lower the signal
In short: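 Endogenous transcription factor activity at a BMP response element was monitored in transfected HepG2 cells 24 h after dosing. Fluorescent RT-PCR products were resolved by capillary electrophoresis, and activity was fitted in both directions versus DMSO.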

[8] = molecular target: Retinoic acid receptor alpha (Homo sapiens) (UniProt P10276); experiment: ATG_DR5_RAR_CIS: Attagene CIS-FACTORIAL HepG2 Assay for human Retinoic Acid Receptor Alpha (RARE), DR5 submotif (AID 2282934); settings: HepG2 Attagene cis-factorial RARE DR5 reporter, mRNA; actives raise or lower the signal
Sequence of Retinoic acid receptor alpha (Homo sapiens) (P10276 whole entry, looked up): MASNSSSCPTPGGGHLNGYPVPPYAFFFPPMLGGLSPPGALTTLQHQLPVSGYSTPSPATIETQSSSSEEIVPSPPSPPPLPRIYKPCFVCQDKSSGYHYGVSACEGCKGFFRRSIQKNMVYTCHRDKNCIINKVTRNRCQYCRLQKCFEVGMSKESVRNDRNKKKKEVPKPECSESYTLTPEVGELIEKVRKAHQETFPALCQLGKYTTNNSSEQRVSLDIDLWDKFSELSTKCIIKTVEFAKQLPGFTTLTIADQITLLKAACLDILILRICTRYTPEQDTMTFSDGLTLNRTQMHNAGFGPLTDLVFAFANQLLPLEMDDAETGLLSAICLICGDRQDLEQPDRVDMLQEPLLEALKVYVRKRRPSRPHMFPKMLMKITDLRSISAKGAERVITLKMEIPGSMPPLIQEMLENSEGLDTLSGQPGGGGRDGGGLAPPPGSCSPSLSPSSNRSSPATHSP
In short: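 Read-out: DR5-driven reporter transcript measured by RT-PCR, 6-FAM primer extension, HpaI digest and capillary electrophoresis. Human HepG2 liver cells carry transiently transfected cis-element reporter constructs; dosing lasts 24 h. Gain or loss of signal fitted against DMSO baseline.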

[9] = molecular target: Transcription factor E2F1 (Homo sapiens) (UniProt Q01094); experiment: ATG_E2F_CIS: Attagene CIS-FACTORIAL HepG2 Assay for human E2F Transcription Factor 1 (AID 2282935); settings: HepG2 Attagene cis-reporter, E2F reporter RNA transcripts; actives raise or lower the signal
Sequence of Transcription factor E2F1 (Homo sapiens) (Q01094 whole entry, looked up): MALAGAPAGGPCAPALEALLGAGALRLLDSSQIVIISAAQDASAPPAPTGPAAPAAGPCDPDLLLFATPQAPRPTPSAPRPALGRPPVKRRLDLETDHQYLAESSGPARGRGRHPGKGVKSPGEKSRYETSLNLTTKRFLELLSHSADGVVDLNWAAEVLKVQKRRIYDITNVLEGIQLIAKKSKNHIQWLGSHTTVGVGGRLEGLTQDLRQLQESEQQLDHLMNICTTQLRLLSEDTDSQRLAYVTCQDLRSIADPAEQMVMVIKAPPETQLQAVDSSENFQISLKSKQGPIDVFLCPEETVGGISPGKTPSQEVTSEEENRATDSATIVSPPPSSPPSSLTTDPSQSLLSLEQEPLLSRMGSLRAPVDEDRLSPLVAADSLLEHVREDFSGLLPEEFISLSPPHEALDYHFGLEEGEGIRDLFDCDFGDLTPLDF
In short: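 Transient MRTU transfection of HepG2; 24 h compound exposure; RNA → oligo(dT) RT → PCR → FAM label → HpaI cut → CE fluorescence. Gain/loss of signal fit against DMSO.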

[10] = ATG_AP_2_CIS: Attagene CIS-FACTORIAL HepG2 Assay for human Activator Protein 2 (AP-2) (AID 2282932); settings: HepG2 AP-2 cis-reporter, Attagene transcription factor profiling; actives raise or lower the signal
In short: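 Read-out: fluorescent reporter mRNA via RT-PCR and capillary electrophoresis, 24 h post-dose in transiently transfected HepG2. Endogenous factors drive cis-promoter reporters; gain or loss of signal fitted bidirectionally against DMSO.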

Measured: AC50

O=C(O)CCCC[C@@H]1SC[C@@H]2NC(=O)N[C@@H]21
not listed: [10]
inactive: all other assays above

COC(=O)c1cc(Cl)ccc1[N+](=O)[O-]
not listed: [6]
inactive: all other assays above

COC(=O)c1c(C)cc(O)c(C)c1O
not listed: [3] | [8]
inactive: all other assays above

CC(C)c1ccc(C#N)cc1
not listed: [3]
inactive: all other assays above

Cc1cc(C)c(C)c(O)c1
not listed: [3]
inactive: all other assays above

Cn1c([N+](=O)[O-])cnc1COC(N)=O
not listed: [6]
inactive: all other assays above

c1cc(C(c2ccc(OCC3CO3)cc2)C(c2ccc(OCC3CO3)cc2)c2ccc(OCC3CO3)cc2)ccc1OCC1CO1 (centres undefined)
active: [1] 30.7 µM | [4] 33.1 µM
not listed: [3] | [9]
inactive: all other assays above

C=C(C)[C@@H]1CCC2=CCC[C@@H](C)[C@]2(C)C1
active: [3] 67 µM
not listed: [6] | [10]
inactive: all other assays above

OCCNCc1ccccc1
not listed: [3]
inactive: all other assays above

Cc1cc(=O)n(-c2ccccc2)n1C
not listed: [3]
inactive: all other assays above

N#[N+]c1ccc2c(S(=O)(=O)[O-])cccc2c1O
not listed: [3]
inactive: all other assays above

CCOC(=O)CC(C(C)=O)C(C)=O
not listed: [6] | [10]
inactive: all other assays above

N=c1ccn2c(n1)O[C@H]1[C@H](O)[C@@H](CO)O[C@H]12
not listed: [3]
inactive: all other assays above

O=C(Oc1ccccc1)c1ccc2ccccc2c1O
active: [5] 17 µM | [6] 97.4 µM | [7] 76.2 µM
not listed: [3]
inactive: all other assays above

CC(=O)Oc1ccc(C(C)=O)cc1
not listed: [3]
inactive: all other assays above

O=[N+]([O-])c1ccc(CO)cc1
not listed: [6]
inactive: all other assays above

CCC(C)OC(=O)c1ccc(O)cc1 (centres undefined)
active: [3] 67.6 µM
not listed: [6]
inactive: all other assays above

O=c1c2ccccc2nnn1CCl
not listed: [3] | [9]
inactive: all other assays above

Cc1ccc(C(C)(C)C)cc1
not listed: [3]
inactive: all other assays above

O=C1CCC(=O)N1Cl
not listed: [6] | [8]
inactive: all other assays above

CCC(=O)Oc1ccc(/C(CC)=C(\CC)c2ccc(OC(=O)CC)cc2)cc1
active: [1] 25.9 µM | [4] 6.03 µM
not listed: [6] | [8]
inactive: all other assays above

CCc1nccnc1C
not listed: [3]
inactive: all other assays above

CCOc1ccc(N)c([N+](=O)[O-])c1
not listed: [3]
inactive: all other assays above

O=C1c2ccccc2C(=O)C1c1nc2ccccc2c(Br)c1O
active: [5] 0.388 µM | [7] 100 µM
not listed: [3]
inactive: all other assays above

CN1C(=O)N(C)C(O)C1O (centres undefined)
not listed: [6]
inactive: all other assays above

O=c1[nH]nc(-c2ccc([N+](=O)[O-])o2)o1
active: [6] 87.6 µM
not listed: [3] | [8]
inactive: all other assays above

OC1OCCOC1O (centres undefined)
not listed: [3]
inactive: all other assays above

C[C@]12CCC(=O)C=C1CC[C@@H]1[C@@H]2C(=O)C[C@@]2(C)[C@H]1CC[C@]2(O)C(=O)CO
not listed: [3]
inactive: all other assays above
